Here are results for twelve sequences from PMC8384837, “Expanding the binding specificity for RNA recognition by a PUF domain”.

Changes are numbered by the printed parent chain.

Holding throughout (experiment): yeast three-hybrid, YBZ-1, SC-Leu-His + 0.5 mM 3-AT, 4 days
Settings in all cases: tags: N-Gal4 AD-HA kept; label: inside an RPR1-promoter hybrid RNA with tandem MS2 sites; ssRNA

One test has as its target PUM1 PUF domain R5-TRS (Homo sapiens, UniProt Q14671 828-1176, C1007T;Q1011S). In short, it runs like this: (§1)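 Sequencing with Illumina followed PCR amplification of the repeat regions from transformants grown four days on SC-Leu (input) or SC-Leu-His + 0.5 mM 3-AT (selection). The transformants were strain YBZ-1 with a LexA–MS2 coat fusion and a HIS3 reporter, carrying Pumilio-1 PUF domain libraries and matching RNA elements. The interaction score is the log change in variant frequency from input to selection, computed in log2 with a pseudocount of 1 for absent variants.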

For the next test, the target named is PUM1 PUF domain R4-PHT (Homo sapiens, UniProt Q14671 828-1176, N971P;Q975T). In short, it runs like this:
as §1

The target in a further test is PUM1 PUF domain R4-GRG (Homo sapiens, UniProt Q14671 828-1176, N971G;H972R;Q975G). In outline: as §1
A further test has as its target PUM1 PUF domain R1-KYI (Homo sapiens, UniProt Q14671 828-1176, S863K;R864Y;Q867I). In short, it runs like this:
as §1

The target of the next test is PUM1 PUF domain R5-PLK (Homo sapiens, UniProt Q14671 828-1176, C1007P;R1008L;Q1011K). In short, it runs like this: as §1
The next test deals with PUM1 PUF domain R8-KFS (Homo sapiens, UniProt Q14671 828-1176, N1122K;Y1123F;Q1126S). In outline:
as §1

Another test has as its target PUM1 PUF domain R8-RHK (Homo sapiens, UniProt Q14671 828-1176, N1122R;Y1123H;Q1126K). In short, it runs like this: as §1
Another test addresses PUM1 PUF domain R8-RFC (Homo sapiens, UniProt Q14671 828-1176, N1122R;Y1123F;Q1126C). In outline: as §1
The target in another test is PUM1 PUF domain R7-LNA (Homo sapiens, UniProt Q14671 828-1176, S1079L;E1083A). In short, it runs like this:
as §1

For another test, the target named is PUM1 PUF domain R7-GGR (Homo sapiens, UniProt Q14671 828-1176, S1079G;N1080G;E1083R). In outline: as §1
The next test concerns the target PUM1 PUF domain R3-VFW (Homo sapiens, UniProt Q14671 828-1176, C935V;R936F;Q939W). In outline: as §1
For the next test, the target named is PUM1 PUF domain R3-RTK (Homo sapiens, UniProt Q14671 828-1176, C935R;R936T;Q939K). In outline: as §1
The next test has as its target PUM1 PUF domain R3-PWG (Homo sapiens, UniProt Q14671 828-1176, C935P;R936W;Q939G). In outline:
as §1

The next test deals with PUM1 PUF domain R3-TRA (Homo sapiens, UniProt Q14671 828-1176, C935T;Q939A). In outline:
as §1

Another test has as its target PUM1 PUF domain R3-AWG (Homo sapiens, UniProt Q14671 828-1176, C935A;R936W;Q939G). In outline:
as §1

A further test concerns the target PUM1 PUF domain R1-CCK (Homo sapiens, UniProt Q14671 828-1176, S863C;R864C;Q867K). In short, it runs like this: as §1
For the next test, the target named is T1, PUM1 PUF domain R6-CFM (Homo sapiens, UniProt Q14671 828-1176, N1043C;Y1044F;Q1047M).
T1 sequence: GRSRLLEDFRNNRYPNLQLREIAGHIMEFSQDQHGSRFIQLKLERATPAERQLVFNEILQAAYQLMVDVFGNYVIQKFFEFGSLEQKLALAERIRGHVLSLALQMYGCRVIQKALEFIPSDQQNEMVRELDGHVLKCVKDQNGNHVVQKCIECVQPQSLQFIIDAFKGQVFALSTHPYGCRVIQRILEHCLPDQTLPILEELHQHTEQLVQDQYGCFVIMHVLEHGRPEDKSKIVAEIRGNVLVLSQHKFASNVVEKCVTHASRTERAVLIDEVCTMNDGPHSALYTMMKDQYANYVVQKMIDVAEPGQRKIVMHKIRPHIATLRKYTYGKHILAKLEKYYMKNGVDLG
In outline: as §1

For another test, the target named is PUM1 PUF domain R3-LYM (Homo sapiens, UniProt Q14671 828-1176, C935L;R936Y;Q939M). In short, it runs like this:
as §1

For the next test, the target named is PUM1 PUF domain R8-NFV (Homo sapiens, UniProt Q14671 828-1176, Y1123F;Q1126V). In short, it runs like this: as §1
For a further test, the target named is T2, PUM1 PUF domain R6-GRQ (Homo sapiens, UniProt Q14671 828-1176, N1043G;Y1044R).
T2 sequence: T1 sequence with C216G, F217R, M220Q
In short, it runs like this:
as §1

As for “GGCUAGAACUAGUGGAUCCCCCGGCGCCCGGCGGCUCGAGCCCGGGUAAGUGUGAAUAGUCUGCAUGCCGCCGGGCGCCAUGCCUGCAGGUCGACUCUAGAAAACAUG”, in the test with PUM1 PUF domain R5-TRS, the binding signal was 2.97 log2 enrichment (interaction score).

Regarding “GGCUAGAACUAGUGGAUCCCCCGGCGCCCGGCGGCUCGAGCCCGGGUAAGUGUACAUAGUCUGCAUGCCGCCGGGCGCCAUGCCUGCAGGUCGACUCUAGAAAACAUG”, the binding signal in the test with PUM1 PUF domain R4-PHT is 2.45 log2 enrichment (interaction score); with PUM1 PUF domain R4-GRG, 0.59 log2 enrichment (interaction score).

On to “GGCUAGAACUAGUGGAUCCCCCGGCGCCCGGCGGCUCGAGCCCGGGUAAGUGUAAAUCGUCUGCAUGCCGCCGGGCGCCAUGCCUGCAGGUCGACUCUAGAAAACAUG”, for which the binding signal in the test with PUM1 PUF domain R1-KYI is 4.65 log2 enrichment (interaction score).

Regarding “GGCUAGAACUAGUGGAUCCCCCGGCGCCCGGCGGCUCGAGCCCGGGUAAGUGUAUAUAGUCUGCAUGCCGCCGGGCGCCAUGCCUGCAGGUCGACUCUAGAAAACAUG”, the binding signal with PUM1 PUF domain R4-GRG is 2.09 log2 enrichment (interaction score).

In the case of “GGCUAGAACUAGUGGAUCCCCCGGCGCCCGGCGGCUCGAGCCCGGGUAAGUGUUAAUAGUCUGCAUGCCGCCGGGCGCCAUGCCUGCAGGUCGACUCUAGAAAACAUG”, the binding signal with PUM1 PUF domain R5-PLK was 2.84 log2 enrichment (interaction score); with PUM1 PUF domain R5-TRS it was 3.03 log2 enrichment (interaction score).

As to “GGCUAGAACUAGUGGAUCCCCCGGCGCCCGGCGGCUCGAGCCCGGGUAAGCGUAAAUAGUCUGCAUGCCGCCGGGCGCCAUGCCUGCAGGUCGACUCUAGAAAACAUG”, the binding signal with PUM1 PUF domain R8-KFS is 3.24 log2 enrichment (interaction score); with PUM1 PUF domain R8-RHK, 3.29 log2 enrichment (interaction score); in the test with PUM1 PUF domain R8-RFC, 5.87 log2 enrichment (interaction score).

Take “GGCUAGAACUAGUGGAUCCCCCGGCGCCCGGCGGCUCGAGCCCGGGUAAGUUUAAAUAGUCUGCAUGCCGCCGGGCGCCAUGCCUGCAGGUCGACUCUAGAAAACAUG”: the binding signal is 4.5 log2 enrichment (interaction score) in the test with PUM1 PUF domain R7-LNA and 3.28 log2 enrichment (interaction score) with PUM1 PUF domain R7-GGR.

For the sequence “GGCUAGAACUAGUGGAUCCCCCGGCGCCCGGCGGCUCGAGCCCGGGUAAGUGUAAUUAGUCUGCAUGCCGCCGGGCGCCAUGCCUGCAGGUCGACUCUAGAAAACAUG”, the binding signal was 5.01 log2 enrichment (interaction score) with PUM1 PUF domain R3-VFW; 4.87 log2 enrichment (interaction score) in the test with PUM1 PUF domain R3-RTK; 2.22 log2 enrichment (interaction score) with PUM1 PUF domain R3-PWG; 0.43 log2 enrichment (interaction score) in the test with PUM1 PUF domain R3-TRA; 0.35 log2 enrichment (interaction score) with PUM1 PUF domain R3-AWG.

As for “GGCUAGAACUAGUGGAUCCCCCGGCGCCCGGCGGCUCGAGCCCGGGUAAGUGUAAAUUGUCUGCAUGCCGCCGGGCGCCAUGCCUGCAGGUCGACUCUAGAAAACAUG”, in the test with PUM1 PUF domain R1-CCK, the binding signal was 2.6 log2 enrichment (interaction score).

Take “GGCUAGAACUAGUGGAUCCCCCGGCGCCCGGCGGCUCGAGCCCGGGUAAGGGUAAAUAGUCUGCAUGCCGCCGGGCGCCAUGCCUGCAGGUCGACUCUAGAAAACAUG”: the binding signal with PUM1 PUF domain R8-RHK was 3.54 log2 enrichment (interaction score).

With “GGCUAGAACUAGUGGAUCCCCCGGCGCCCGGCGGCUCGAGCCCGGGUAAGUGUAAAUAGUCUGCAUGCCGCCGGGCGCCAUGCCUGCAGGUCGACUCUAGAAAACAUG”, the binding signal in the test with PUM1 PUF domain R4-PHT is 6.07 log2 enrichment (interaction score); with PUM1 PUF domain R6-CFM it was 3.02 log2 enrichment (interaction score); with PUM1 PUF domain R3-LYM it was 4.11 log2 enrichment (interaction score); with PUM1 PUF domain R8-RHK, 2.95 log2 enrichment (interaction score); with PUM1 PUF domain R5-TRS it was 2.85 log2 enrichment (interaction score); with PUM1 PUF domain R3-VFW, 4.87 log2 enrichment (interaction score). The binding signal with PUM1 PUF domain R3-PWG was 4.24 log2 enrichment (interaction score); with PUM1 PUF domain R8-NFV, 3.02 log2 enrichment (interaction score); with PUM1 PUF domain R3-TRA, 3.6 log2 enrichment (interaction score); in the test with PUM1 PUF domain R3-AWG, 3.6 log2 enrichment (interaction score); in the test with PUM1 PUF domain R4-GRG it was 5.19 log2 enrichment (interaction score); with PUM1 PUF domain R8-RFC, 4.53 log2 enrichment (interaction score). Also, the binding signal in the test with PUM1 PUF domain R6-GRQ is 3.49 log2 enrichment (interaction score).

With “GGCUAGAACUAGUGGAUCCCCCGGCGCCCGGCGGCUCGAGCCCGGGUAAGUGUAAGUAGUCUGCAUGCCGCCGGGCGCCAUGCCUGCAGGUCGACUCUAGAAAACAUG”, the binding signal in the test with PUM1 PUF domain R3-PWG was 2.38 log2 enrichment (interaction score); in the test with PUM1 PUF domain R3-TRA, 0.89 log2 enrichment (interaction score); with PUM1 PUF domain R3-AWG it was 0.66 log2 enrichment (interaction score).
